# Test results taken from the supplement of paper PMC11732987, “Enantioselective OTUD7B fragment discovery through chemoproteomics screening and high-throughput optimisation” (Communications Chemistry, 2025).
# A number with no mark means an inactive call.
# Assays:
# Test in all cases: log2 ratio of Biotin-Ahx-Ub-VS probe labelling (fragment/DMSO); higher = less target engagement (more negative = stronger competition), active = hit call of the paper (q ≤ 0.05, log2 ratio ≤ -1)
# Details in all cases: compound concentration: 200 uM; treatment time: 3 h
# USP42 = target: T1, USP42 (UniProt Q9H9J4)
# T1 sequence (whole entry): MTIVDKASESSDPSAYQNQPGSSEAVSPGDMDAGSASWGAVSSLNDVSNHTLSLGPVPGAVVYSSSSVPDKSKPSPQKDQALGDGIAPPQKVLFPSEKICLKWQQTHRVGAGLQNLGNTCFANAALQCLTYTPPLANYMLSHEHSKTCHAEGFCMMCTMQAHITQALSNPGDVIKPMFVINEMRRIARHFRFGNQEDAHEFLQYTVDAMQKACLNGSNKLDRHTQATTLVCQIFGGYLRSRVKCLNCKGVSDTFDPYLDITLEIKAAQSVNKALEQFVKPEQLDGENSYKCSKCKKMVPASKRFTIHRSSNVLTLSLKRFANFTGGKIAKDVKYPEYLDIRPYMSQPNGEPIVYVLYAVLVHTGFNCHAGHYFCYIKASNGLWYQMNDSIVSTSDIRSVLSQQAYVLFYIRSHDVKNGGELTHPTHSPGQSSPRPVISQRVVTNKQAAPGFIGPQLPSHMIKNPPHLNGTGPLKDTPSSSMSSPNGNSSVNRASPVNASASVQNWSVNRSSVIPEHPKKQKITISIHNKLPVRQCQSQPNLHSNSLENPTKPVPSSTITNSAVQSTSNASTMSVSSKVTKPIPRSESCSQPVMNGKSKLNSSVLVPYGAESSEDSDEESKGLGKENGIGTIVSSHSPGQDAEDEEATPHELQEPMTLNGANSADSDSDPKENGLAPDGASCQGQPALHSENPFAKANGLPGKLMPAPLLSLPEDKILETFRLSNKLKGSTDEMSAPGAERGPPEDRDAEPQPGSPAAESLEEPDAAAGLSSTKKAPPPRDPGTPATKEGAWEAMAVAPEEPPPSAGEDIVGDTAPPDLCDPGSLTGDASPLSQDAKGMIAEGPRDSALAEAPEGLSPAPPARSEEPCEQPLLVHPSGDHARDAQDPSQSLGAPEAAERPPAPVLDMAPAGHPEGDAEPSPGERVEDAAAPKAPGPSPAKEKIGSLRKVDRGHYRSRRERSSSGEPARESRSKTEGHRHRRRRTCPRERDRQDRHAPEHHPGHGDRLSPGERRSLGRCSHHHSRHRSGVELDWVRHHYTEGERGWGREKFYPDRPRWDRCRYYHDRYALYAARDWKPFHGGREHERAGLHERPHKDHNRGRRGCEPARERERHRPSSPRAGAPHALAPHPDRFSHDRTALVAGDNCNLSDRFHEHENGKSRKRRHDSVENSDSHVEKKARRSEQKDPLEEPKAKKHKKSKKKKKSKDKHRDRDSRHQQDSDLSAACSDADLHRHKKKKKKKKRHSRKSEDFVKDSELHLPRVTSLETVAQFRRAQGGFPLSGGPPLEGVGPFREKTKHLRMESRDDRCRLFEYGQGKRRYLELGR
# Summary of the method: (§1)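 HEK293T lysate (495 µg per sample, in Tris/CHAPS/IGEPAL buffer with protease inhibitors) was exposed in triplicate for 3 h to fragment at 200 µM or to vehicle, then to Biotin-Ahx-Ub-VS at 0.5 µM final for 1 h. Labelled DUBs were enriched on NeutrAvidin, digested with LysC and trypsin, and analysed by diaPASEF LC-MS/MS. Spectronaut label-free quantities were normalised to the global median, and values are average log2 ratios of fragment over vehicle from an unpaired t-test. Only proteins with ≥2 unique peptides were used.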
# USP46 = USP46 (UniProt P62068)
# Summary of the method: as §1
# USP47 = target: T2, USP47 (UniProt Q96K76)
# T2 sequence (whole entry): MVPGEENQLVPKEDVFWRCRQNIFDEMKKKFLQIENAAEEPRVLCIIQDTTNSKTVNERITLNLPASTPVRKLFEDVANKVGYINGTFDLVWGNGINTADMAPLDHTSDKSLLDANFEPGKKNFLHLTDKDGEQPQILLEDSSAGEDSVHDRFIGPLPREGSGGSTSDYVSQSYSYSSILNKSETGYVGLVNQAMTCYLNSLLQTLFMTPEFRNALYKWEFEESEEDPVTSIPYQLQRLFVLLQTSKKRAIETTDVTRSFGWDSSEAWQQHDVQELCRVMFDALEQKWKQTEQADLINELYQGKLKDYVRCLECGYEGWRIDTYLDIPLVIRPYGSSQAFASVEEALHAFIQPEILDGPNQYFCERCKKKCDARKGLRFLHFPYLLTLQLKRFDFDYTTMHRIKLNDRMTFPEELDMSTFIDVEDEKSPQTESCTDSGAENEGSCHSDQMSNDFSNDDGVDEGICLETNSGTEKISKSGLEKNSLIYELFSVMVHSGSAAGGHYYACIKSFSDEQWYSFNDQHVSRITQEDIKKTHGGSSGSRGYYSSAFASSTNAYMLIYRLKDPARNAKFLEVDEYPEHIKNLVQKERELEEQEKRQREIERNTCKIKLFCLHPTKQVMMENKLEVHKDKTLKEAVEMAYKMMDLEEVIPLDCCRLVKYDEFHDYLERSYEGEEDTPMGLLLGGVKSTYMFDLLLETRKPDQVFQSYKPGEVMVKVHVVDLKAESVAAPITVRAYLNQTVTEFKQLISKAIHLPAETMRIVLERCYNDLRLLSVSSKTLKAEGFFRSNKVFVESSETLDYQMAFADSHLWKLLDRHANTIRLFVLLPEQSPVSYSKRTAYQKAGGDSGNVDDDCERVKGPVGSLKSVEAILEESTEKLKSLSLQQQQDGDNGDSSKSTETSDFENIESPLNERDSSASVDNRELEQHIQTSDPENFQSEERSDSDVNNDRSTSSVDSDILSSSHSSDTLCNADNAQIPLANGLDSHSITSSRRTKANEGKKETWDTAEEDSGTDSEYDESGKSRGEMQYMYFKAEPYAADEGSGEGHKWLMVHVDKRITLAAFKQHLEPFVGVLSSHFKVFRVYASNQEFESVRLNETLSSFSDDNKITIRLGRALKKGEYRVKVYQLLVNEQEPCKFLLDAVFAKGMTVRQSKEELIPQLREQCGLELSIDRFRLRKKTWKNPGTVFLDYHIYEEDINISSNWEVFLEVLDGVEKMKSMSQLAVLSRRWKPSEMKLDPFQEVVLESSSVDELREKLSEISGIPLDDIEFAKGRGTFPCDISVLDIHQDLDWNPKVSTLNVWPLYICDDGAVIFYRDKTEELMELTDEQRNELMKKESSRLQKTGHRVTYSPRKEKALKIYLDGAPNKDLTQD
# Summary of the method: as §1
# USP48 = target: T3, USP48 (UniProt Q86UV5)
# T3 sequence (whole entry): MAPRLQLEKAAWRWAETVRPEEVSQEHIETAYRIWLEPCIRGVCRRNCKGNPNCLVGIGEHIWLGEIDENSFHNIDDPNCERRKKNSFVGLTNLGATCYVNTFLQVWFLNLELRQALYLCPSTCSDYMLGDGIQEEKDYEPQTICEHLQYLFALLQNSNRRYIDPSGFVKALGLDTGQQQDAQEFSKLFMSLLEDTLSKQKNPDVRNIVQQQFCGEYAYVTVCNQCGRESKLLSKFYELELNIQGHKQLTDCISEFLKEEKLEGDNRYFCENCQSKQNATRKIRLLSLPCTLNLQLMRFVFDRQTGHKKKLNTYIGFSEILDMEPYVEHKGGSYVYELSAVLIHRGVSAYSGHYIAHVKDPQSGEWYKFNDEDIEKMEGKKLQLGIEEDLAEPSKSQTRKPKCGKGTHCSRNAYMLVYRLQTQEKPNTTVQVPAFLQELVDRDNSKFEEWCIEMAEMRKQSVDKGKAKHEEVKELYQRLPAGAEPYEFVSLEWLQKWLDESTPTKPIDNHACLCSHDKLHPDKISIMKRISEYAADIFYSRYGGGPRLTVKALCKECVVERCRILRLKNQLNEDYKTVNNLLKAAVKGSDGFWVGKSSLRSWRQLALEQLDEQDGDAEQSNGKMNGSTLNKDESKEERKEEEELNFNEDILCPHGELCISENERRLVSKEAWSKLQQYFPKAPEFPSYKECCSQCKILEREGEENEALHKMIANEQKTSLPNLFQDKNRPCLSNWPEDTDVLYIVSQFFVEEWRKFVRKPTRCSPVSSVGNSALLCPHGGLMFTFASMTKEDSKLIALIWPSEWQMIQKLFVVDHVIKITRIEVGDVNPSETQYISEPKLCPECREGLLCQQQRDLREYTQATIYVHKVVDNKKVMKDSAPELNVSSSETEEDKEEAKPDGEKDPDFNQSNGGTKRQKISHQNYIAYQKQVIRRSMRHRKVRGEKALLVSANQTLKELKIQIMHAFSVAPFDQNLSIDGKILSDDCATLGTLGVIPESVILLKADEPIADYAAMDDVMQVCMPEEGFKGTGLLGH
# Summary of the method: as §1
# USP5 = target: T4, USP5 (UniProt P45974)
# T4 sequence (whole entry): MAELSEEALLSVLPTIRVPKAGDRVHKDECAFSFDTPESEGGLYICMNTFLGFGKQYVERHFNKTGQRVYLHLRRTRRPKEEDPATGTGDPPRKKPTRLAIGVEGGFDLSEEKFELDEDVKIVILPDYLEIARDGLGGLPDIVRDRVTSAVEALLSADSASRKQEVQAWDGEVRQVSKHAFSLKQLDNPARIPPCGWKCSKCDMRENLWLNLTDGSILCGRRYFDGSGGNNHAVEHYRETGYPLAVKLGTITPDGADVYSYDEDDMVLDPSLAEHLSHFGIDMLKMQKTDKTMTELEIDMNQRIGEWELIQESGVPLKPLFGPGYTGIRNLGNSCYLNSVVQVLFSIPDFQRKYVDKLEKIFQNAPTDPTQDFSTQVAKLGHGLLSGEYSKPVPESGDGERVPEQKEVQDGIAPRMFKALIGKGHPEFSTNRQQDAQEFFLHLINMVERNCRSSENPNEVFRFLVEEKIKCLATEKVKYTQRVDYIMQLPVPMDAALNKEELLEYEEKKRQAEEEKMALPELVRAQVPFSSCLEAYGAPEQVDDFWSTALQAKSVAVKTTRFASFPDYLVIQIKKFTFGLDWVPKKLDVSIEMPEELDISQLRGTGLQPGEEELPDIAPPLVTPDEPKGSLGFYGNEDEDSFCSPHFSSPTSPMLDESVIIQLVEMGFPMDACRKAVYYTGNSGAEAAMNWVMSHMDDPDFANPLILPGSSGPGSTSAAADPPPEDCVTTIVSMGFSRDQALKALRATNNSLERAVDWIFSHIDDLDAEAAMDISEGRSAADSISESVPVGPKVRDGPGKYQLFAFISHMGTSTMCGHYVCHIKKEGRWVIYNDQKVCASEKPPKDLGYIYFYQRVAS
# Summary of the method: as §1
# USP54 = USP54 (UniProt Q70EL1)
# Summary of the method: as §1
# USP7 = USP7 (UniProt Q93009)
# Summary of the method: as §1
# USP8 = target: T5, USP8 (UniProt P40818)
# T5 sequence (whole entry): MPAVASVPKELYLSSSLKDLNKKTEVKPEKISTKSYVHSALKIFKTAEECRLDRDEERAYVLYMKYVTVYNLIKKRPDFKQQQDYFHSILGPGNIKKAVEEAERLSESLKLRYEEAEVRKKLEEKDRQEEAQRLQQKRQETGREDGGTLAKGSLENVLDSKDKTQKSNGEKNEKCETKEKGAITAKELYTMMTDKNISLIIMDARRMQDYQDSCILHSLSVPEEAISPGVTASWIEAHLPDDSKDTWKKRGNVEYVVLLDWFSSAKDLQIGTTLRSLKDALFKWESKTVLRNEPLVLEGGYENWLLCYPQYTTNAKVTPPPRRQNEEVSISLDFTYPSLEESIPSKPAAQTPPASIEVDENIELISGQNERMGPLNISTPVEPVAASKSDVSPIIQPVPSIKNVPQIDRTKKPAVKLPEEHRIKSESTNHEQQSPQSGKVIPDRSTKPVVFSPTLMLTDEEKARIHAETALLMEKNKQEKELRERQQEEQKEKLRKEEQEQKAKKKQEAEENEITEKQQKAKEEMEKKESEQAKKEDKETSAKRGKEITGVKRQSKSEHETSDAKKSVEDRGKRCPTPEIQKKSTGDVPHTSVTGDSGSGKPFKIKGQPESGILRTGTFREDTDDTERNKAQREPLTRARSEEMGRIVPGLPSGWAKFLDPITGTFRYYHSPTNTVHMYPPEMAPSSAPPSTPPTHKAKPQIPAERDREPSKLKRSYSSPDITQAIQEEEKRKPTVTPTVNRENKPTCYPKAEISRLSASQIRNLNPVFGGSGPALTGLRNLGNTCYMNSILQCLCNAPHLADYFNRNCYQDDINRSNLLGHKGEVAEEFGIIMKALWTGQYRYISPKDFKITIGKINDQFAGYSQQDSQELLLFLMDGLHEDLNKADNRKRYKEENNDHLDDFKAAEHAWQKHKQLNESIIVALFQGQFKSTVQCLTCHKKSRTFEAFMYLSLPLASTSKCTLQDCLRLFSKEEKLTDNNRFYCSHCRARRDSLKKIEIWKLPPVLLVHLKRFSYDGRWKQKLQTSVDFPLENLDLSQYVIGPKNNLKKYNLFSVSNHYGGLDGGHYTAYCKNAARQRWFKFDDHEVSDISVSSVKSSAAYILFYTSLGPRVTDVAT
# Summary of the method: as §1
# Sequence of USP46 (P62068 whole entry): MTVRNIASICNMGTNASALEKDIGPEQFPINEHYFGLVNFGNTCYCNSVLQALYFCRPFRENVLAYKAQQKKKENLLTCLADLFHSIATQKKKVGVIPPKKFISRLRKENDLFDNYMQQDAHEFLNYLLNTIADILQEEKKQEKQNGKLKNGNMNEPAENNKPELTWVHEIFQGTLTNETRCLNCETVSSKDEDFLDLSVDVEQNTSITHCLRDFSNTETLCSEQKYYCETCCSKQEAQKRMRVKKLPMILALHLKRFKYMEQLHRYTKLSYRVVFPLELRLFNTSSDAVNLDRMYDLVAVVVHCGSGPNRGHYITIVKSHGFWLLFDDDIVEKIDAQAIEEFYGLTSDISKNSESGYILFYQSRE
# Sequence of USP54 (Q70EL1 whole entry): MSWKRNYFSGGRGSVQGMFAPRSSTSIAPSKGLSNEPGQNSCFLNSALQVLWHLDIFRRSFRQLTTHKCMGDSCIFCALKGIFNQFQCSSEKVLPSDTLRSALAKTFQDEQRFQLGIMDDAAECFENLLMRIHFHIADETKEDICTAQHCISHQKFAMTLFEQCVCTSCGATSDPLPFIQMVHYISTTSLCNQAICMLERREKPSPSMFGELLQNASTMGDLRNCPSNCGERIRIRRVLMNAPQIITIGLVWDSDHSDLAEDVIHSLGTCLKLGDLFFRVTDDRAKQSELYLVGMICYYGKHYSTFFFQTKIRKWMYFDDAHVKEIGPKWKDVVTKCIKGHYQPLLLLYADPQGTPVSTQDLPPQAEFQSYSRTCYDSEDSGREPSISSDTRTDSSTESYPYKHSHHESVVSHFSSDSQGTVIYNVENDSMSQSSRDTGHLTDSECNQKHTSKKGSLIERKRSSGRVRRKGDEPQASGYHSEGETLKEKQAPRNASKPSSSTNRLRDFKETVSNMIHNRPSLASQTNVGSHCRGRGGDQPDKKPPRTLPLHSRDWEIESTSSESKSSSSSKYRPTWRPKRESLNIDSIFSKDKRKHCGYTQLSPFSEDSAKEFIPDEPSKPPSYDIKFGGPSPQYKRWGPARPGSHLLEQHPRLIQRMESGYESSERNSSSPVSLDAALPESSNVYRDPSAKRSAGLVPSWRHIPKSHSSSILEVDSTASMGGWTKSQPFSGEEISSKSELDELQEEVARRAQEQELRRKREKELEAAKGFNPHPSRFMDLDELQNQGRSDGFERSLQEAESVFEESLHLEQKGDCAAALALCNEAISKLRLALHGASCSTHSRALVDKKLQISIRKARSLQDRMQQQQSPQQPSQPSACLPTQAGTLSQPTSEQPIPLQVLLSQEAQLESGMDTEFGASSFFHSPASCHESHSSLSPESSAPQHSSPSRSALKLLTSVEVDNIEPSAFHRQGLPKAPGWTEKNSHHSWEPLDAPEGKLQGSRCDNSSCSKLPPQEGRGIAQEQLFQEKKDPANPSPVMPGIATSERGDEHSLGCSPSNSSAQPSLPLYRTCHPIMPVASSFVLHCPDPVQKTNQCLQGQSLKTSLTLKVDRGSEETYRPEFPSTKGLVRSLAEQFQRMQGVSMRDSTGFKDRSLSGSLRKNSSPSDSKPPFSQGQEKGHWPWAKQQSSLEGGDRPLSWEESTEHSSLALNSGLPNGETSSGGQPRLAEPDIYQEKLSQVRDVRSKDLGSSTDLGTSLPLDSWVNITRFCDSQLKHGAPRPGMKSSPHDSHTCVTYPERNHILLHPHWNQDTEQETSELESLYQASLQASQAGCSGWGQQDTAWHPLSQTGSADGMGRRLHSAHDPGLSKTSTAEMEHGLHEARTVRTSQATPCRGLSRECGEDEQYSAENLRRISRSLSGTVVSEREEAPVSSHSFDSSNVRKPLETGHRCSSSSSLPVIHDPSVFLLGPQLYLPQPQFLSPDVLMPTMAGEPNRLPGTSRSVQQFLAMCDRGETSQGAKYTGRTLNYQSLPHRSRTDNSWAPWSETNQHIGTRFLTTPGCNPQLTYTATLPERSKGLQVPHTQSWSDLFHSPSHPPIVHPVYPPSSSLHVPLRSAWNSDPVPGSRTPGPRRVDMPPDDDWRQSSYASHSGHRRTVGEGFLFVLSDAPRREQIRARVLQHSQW
# Sequence of USP7 (Q93009 whole entry, looked up): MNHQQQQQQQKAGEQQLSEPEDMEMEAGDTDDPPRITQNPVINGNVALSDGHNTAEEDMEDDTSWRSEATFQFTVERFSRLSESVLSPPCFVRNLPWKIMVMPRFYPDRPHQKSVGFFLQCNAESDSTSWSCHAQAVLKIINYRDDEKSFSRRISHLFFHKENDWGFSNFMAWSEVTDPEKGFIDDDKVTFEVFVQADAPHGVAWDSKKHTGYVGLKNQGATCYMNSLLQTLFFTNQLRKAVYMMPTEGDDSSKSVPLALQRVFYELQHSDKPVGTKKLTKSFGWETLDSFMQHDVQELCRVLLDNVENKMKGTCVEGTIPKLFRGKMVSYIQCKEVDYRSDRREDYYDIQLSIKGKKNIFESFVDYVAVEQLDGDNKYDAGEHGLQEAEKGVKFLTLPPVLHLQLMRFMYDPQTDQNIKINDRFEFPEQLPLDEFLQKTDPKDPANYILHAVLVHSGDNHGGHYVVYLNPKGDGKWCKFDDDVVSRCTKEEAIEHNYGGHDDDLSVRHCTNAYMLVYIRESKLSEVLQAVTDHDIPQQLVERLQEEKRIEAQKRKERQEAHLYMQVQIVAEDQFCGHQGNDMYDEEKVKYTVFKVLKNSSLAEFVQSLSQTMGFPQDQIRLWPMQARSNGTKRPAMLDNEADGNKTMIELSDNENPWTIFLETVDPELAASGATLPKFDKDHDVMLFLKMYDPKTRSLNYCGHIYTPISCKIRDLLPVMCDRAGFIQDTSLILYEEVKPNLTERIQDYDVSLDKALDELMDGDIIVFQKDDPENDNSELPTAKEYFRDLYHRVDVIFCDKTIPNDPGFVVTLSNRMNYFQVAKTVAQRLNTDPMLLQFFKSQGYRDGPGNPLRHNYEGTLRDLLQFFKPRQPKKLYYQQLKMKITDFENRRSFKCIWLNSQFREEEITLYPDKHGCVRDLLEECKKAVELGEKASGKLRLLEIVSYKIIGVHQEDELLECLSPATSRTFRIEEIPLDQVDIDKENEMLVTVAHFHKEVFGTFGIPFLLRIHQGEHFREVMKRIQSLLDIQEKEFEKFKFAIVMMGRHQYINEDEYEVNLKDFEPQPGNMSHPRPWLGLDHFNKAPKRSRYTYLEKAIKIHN
compound,measurement,setting,value
NC(=O)C1CCCCN1C(=O)CCl (stereo not drawn),log2 ratio of Biotin-Ahx-Ub-VS probe labelling,USP42,-0.0547
same,log2 ratio of Biotin-Ahx-Ub-VS probe labelling,USP46,0.025
same,log2 ratio of Biotin-Ahx-Ub-VS probe labelling,USP47,-0.299
same,log2 ratio of Biotin-Ahx-Ub-VS probe labelling,USP48,-1.03 (active)
same,log2 ratio of Biotin-Ahx-Ub-VS probe labelling,USP5,0.371
same,log2 ratio of Biotin-Ahx-Ub-VS probe labelling,USP54,0.325
same,log2 ratio of Biotin-Ahx-Ub-VS probe labelling,USP7,-0.76
same,log2 ratio of Biotin-Ahx-Ub-VS probe labelling,USP8,-0.26
